Here are results for nine compounds from PubChem BioAssay.

A short description of assay [1]: compound effects on lung adenocarcinoma cell viability – A549, calcein-AM fluorescence, 48 h, basal, profiling panel (AID 1162). Further: test concentration not given here. Particulars: higher = more signal.
A short description of assay [2]: compound effects on differentiated 3T3-L1 adipocyte viability – cell-based, 3T3-L1 adipocytes, calcein-AM fluorescence, 48 h, basal, profiling panel (AID 1163). Further: test concentration not given here. Particulars: 3T3-L1 adipocytes viability, higher = more signal.
Assay [3] in a line: compound effects on hepatocellular carcinoma cell viability – HepG2, calcein-AM fluorescence, 48 h, basal, profiling panel (AID 1164). Further: test concentration not given here. The following applies: higher = more signal.
The nature of assay [4]: compound effects on multiple myeloma cell viability – MM1S, calcein-AM fluorescence, 48 h, basal, profiling panel (AID 1165).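 Further: viability of MM1S multiple myeloma cells under basal unstimulated conditions; test concentration not given here.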 Particulars: higher = more signal.
A short description of assay [5]: calcein-AM signal in unstimulated myeloma cells – cell-based, calcein-AM fluorescence, 48 h, PK04 Diversity Set, profiling panel (AID 1166).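 Further: cells grown under basal conditions without added stimulus; test concentration not given here.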 The following applies: RPMI8226 myeloma viability, higher = more signal.
Assay [6] is described as follows: JC-1 mitochondrial signal, unstimulated HepG2 cells – cell-based, JC-1 fluorescence, 24 h, 100 nL compound, profiling panel (AID 1167). Further: test concentration not given here. Particulars: HepG2 mitochondrial potential, higher = more signal.
Assay [7] can be described thus: JC-1 mitochondrial signal, unstimulated adipocytes – cell-based, JC-1 fluorescence, 3T3-L1 adipocytes, 24 h, 100 nL compound, profiling panel (AID 1168). Further: test concentration not given here. Particulars: JC-1 mitochondrial fluorescence, higher = more signal, called active from +8 up or from −8 down.
Assay [8] can be described thus: JC-1 mitochondrial signal, unstimulated myeloma cells – cell-based, JC-1 fluorescence, RPMI8226, 24 h, 100 nL compound, profiling panel (AID 1169). Further: test concentration not given here. The following applies: JC-1 mitochondrial potential fluorescence, higher = more signal.
A short description of assay [9]: JC-1 mitochondrial signal, unstimulated MM1S myeloma – cell-based, JC-1 fluorescence, 24 h, 100 nL compound, profiling panel (AID 1170). Further: test concentration not given here. The following applies: MM1S mitochondrial potential, higher = more signal.
Assay [10] can be described thus: resazurin metabolic signal in A549 cells – cell-based, resazurin fluorescence, 24 h, PK04 Diversity Set, profiling panel (AID 1171). Further: test concentration not given here. Particulars: A549 viability, higher = more signal, called active from +8 up or from −8 down. A general note: Resazurin is reduced to fluorescent resorufin, in cell work by metabolically active cells.
Assay [11] can be described thus: resazurin metabolic signal in HepG2 cells – cell-based, resazurin fluorescence, 24 h, PK04 Diversity Set, profiling panel (AID 1172). Further: test concentration not given here. The following applies: HepG2 viability, higher = more signal.
The nature of assay [12]: budding yeast growth changes without added modifier – OD600, strain BY4716, 24 h, basal condition, primary screen (AID 1173). The following applies: S. cerevisiae BY4716 growth, OD600, 24 h; higher = more signal, called active from +8 up or from −8 down.
Assay [13] is described as follows: viability profiling in MM1S myeloma cells – cell-based, resazurin fluorescence, basal, 24 h, PK04 Diversity Set, profiling panel (AID 1174). Further: test concentration not given here. The following applies: higher = more signal, called active from +8 up or from −8 down.
For assay [14], the target named is Dihydroorotate dehydrogenase (quinone), mitochondrial (Plasmodium falciparum (isolate 3D7)) (UniProt Q08210). Put plainly: inhibition of P. falciparum DHODH – biochemical, C-terminal His tag, absorbance 600 nm, primary screen (AID 1175).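 Further: recombinant parasite enzyme with a five histidine tag at its C terminus; test concentration not given here.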 The following applies: PfDHODH enzyme, DCIP absorbance 600 nm; higher = more signal, called active from +8 up or from −8 down.
The nature of assay [15]: inhibition of PAO1 biofilm formation – strain PAO1, LB-PBS medium, absorbance 600 nm, primary screen (AID 1176). Further: test concentration not given here. Particulars: P. aeruginosa PAO1 growth/biofilm, A600, 12 h; higher = more signal.
Assay [16] is described as follows: growth modulation of vineyard yeast isolate – strain RM11-1a, OD600, basal, 24 h, primary screen (AID 1177).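 Further: cultures grown under basal conditions with no added stressor; test concentration not given here.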 The following applies: S. cerevisiae RM11-1a growth, OD600, 24 h; higher = more signal, called active from +8 up or from −8 down.
The nature of assay [17]: growth of efflux-deficient E. coli DRC39 – strain DRC39, OD650, 24 h, E. coli filamentation inducers, primary screen (AID 1178).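 Further: growth measured as culture turbidity by optical density at 650 nm; test concentration not given here.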 Particulars: E. coli DRC39 acrAB, higher = more signal, called active from +8 up or from −8 down.
The nature of assay [18]: growth of efflux-deficient E. coli DRC39 – strain DRC39, OD650, 48 h, E. coli filamentation inducers, primary screen (AID 1179).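 Further: screen aims at cell division blockers that make cells filament.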 The following applies: E. coli DRC39 delta-acrAB growth, higher = more signal, called active from +8 up or from −8 down.
A short description of assay [19]: viability profiling in RPMI8226 myeloma cells – cell-based, resazurin fluorescence, basal, 24 h, PK04 Diversity Set, profiling panel (AID 1180).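 Further: RPMI8826 multiple myeloma cell line at 5000 cells per well; test concentration not given here.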 Particulars: higher = more signal.
For assay [20], the target named is E3 ubiquitin-protein ligase XIAP (Homo sapiens) (UniProt P98170). Put plainly: small molecules binding XIAP protein – biophysical, small-molecule microarray, fluorescence 635 nm, primary screen (AID 1181).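 Further: score merges 667 nm emission and signal to noise over triplicate slides.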 The following applies: higher = more signal.

The source made the active and inactive calls. Unless noted, how the calls were made is not given here.

Chain of Dihydroorotate dehydrogenase (quinone), mitochondrial (Plasmodium falciparum (isolate 3D7)) (Q08210 whole entry, looked up): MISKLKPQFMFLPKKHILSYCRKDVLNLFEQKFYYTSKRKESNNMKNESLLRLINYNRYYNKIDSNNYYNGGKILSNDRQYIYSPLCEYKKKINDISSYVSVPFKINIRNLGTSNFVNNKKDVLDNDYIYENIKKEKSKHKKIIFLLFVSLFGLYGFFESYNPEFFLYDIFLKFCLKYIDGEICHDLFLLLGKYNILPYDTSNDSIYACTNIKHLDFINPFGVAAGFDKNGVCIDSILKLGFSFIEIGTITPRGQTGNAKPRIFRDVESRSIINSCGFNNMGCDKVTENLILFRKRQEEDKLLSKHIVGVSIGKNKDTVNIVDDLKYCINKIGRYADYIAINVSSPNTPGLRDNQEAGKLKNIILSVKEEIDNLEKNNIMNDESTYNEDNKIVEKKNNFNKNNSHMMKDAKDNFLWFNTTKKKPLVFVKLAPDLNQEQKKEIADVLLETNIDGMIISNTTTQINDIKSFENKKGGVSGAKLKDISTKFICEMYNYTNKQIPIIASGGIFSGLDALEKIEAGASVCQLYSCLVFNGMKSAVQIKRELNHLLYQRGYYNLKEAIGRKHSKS
Chain of E3 ubiquitin-protein ligase XIAP (Homo sapiens) (P98170 whole entry, looked up): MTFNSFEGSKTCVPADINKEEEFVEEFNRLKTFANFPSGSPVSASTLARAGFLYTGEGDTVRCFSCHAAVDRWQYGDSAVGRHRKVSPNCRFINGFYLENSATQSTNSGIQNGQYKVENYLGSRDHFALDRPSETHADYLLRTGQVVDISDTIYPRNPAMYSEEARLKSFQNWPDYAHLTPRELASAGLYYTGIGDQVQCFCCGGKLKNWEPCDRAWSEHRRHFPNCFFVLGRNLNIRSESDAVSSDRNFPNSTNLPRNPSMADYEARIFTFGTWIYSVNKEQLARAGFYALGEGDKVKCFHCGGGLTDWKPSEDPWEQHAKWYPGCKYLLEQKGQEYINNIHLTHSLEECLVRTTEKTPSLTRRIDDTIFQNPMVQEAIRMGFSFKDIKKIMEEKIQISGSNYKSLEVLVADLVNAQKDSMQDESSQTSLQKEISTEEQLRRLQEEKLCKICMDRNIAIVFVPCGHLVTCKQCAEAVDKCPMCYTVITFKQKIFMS

Consider `COCCOC(=O)N1C(=O)[C@@]2(c3cc(C#CCCO)ccc31)[C@H](C(N)=O)[C@H]1C(=O)O[C@H](c3ccccc3)[C@H](c3ccccc3)N1[C@@H]2c1ccc(OCCO)cc1`, for which the z-score is 0.518 in [1]; 0.0809 in assay [2]; 0.325 in assay [3]; -0.971 in assay [4]; -0.859 in assay [5]; -1.78 in assay [6]. Besides, the z-score in assay [7] is 0.959 (inactive); in [8] it was -0.505; in assay [9] it was -0.0622; in [10] it was -0.0958 (inactive); in assay [11] it was -0.639; in [12], 1.21 (inactive). Moreover, the z-score in assay [13] was -0.479 (inactive); in assay [15], 1.56 (inactive); in assay [16] it was 2.16 (inactive); in assay [17], -0.138 (inactive); in assay [18] it was 0.386 (inactive); in assay [19] it was -0.621. In addition, the composite z-score in assay [14] was 0.46 (inactive); in assay [20] it was 0.409.
In the case of `O=C1C[C@@](C(=O)NCc2ccccc2)(c2ccc([N+](=O)[O-])cc2)[C@@H](c2ccc(CO)cc2I)N1CC12CC3CC(CC(C3)C1)C2`, the z-score in assay [1] is -1.84; in assay [2], 0.684; in assay [3] it was -2.67; in assay [4] it was -2.99; in [5] it was -4.33; in assay [6], 0.878. Further, the z-score in assay [7] was -0.473 (inactive); in [8], -1.03; in assay [9], -0.91; in assay [10], -1.63 (inactive); in assay [11] it was -1.28; in [12], -0.787 (inactive). Also, the z-score in [13] was -1.73 (inactive); in assay [15], 0.593 (inactive); in assay [16], -0.229 (inactive); in assay [17], 0.0207 (inactive); in assay [18], 0.348 (inactive); in [19], -2.62. The figures for the composite z-score in [14] and in assay [20] were -0.0036 (inactive) and -0.227, respectively.
As to `CC(C)C[C@@H]1NC(=O)[C@@]23C(=O)N[C@@H](Cc4ccccc4)C2[C@H](C)[C@@]2(C)O[C@H]2C3/C=C/C/C=C\CNC(=O)[C@@H](C)NC1=O` (stereo not given in full), the z-score in assay [1] was -0.366; in assay [2], 0.718; in [3] it was -0.0346; in assay [4] it was 0.761; in assay [5], -1.12; in assay [6] it was 0.991. For the same compound, the z-score in assay [7] was 0.625 (inactive); in assay [8] it was 0.207; in assay [9] it was -0.342; in assay [10], 1.16 (inactive); in [11], 0.833; in [12] it was -0.68 (inactive). Besides, the z-score in assay [13] was 1.33 (inactive); in [15], -0.131 (inactive); in assay [16], -1.08 (inactive); in assay [17] it was 1.65 (inactive); in [18], 0.209 (inactive); in assay [19], 1.01. The composite z-score in assay [14] was -0.401 (inactive); in assay [20] it was -0.116.
In the case of `CCCCC=C[C@@H](NC(=O)c1ccccc1)c1ccccc1`, the z-score was -1.07 in assay [1]; -0.417 in assay [2]; -1.02 in assay [3]; -0.842 in assay [4]; -2.29 in assay [5]; 0.18 in [6]. The z-score in assay [7] is -1.04 (inactive); in [8], 0.135; in [9], -0.434; in [10], 0.962 (inactive); in assay [11], -0.35; in assay [12], 0.483 (inactive). Moreover, the z-score is 0.0386 (inactive) in assay [13]; 1.43 (inactive) in assay [15]; 0.0455 (inactive) in [16]; -1.44 (inactive) in assay [17]; -1.29 (inactive) in [18]; -0.321 in assay [19]. The composite z-score in assay [14] was -0.845 (inactive); in assay [20] it was 0.0348.
For `CCCCC(=O)N(CCN1CCOCC1)[C@@H]1CC(C(=O)NCCO)=C[C@H](Oc2c(I)cc(CO)cc2OC)[C@H]1O`, the z-score is 1.5 in [1]; -1.07 in [2]; 0.569 in [3]; 0.135 in assay [4]; -0.157 in assay [5]; -0.959 in assay [6]. The z-score is -0.716 (inactive) in assay [7]; -0.277 in assay [8]; -0.109 in assay [9]; -0.0043 (inactive) in assay [10]; 0.246 in [11]; -1.23 (inactive) in assay [12]. Besides, the z-score in assay [13] is 0.0671 (inactive); in [15], 0.118 (inactive); in [16], 0.615 (inactive); in [17], 1.34 (inactive); in [18] it was 1.15 (inactive); in assay [19], 0.29. Also, the results for the composite z-score in [14] and in assay [20] were 0.229 (inactive) and -0.22, respectively.
In the case of `C=CCNC(=O)[C@H]1[C@@H]2C(=O)O[C@@H](c3ccccc3)[C@@H](c3ccccc3)N2[C@@H](c2ccc(OCCO)cc2)[C@]12C(=O)N(C(=O)OCCOC)c1ccc(C#Cc3ccc(OC)cc3)cc12`, the z-score in assay [1] is -0.394; in assay [2] it was 1.44; in [3] it was -0.652; in assay [4] it was -0.303; in [5] it was -1.2; in assay [6], -1.22. In addition, the z-score is 3.09 (inactive) in assay [7]; -0.904 in assay [8]; -0.529 in assay [9]; 0.0724 (inactive) in [10]; -1.14 in assay [11]; 0.583 (inactive) in assay [12]. The z-score is 0.476 (inactive) in assay [13]; 2.11 (inactive) in assay [15]; 2.22 (inactive) in [16]; 1.07 (inactive) in assay [17]; 0.941 (inactive) in assay [18]; 0.637 in assay [19]. Besides, the composite z-score in assay [14] is -2.05 (inactive); in assay [20] it was -0.0344.
For the compound `COc1ccc([Si](C)(C)[C@@H]2[C@@H](CC(=O)N3Cc4ccccc4C[C@H]3CO)O[C@]3(C(=O)N(Cc4ccc(N5CCC5=O)cc4)c4ccccc43)[C@H]2C)cc1`, the z-score is -0.167 in assay [1]; 0.233 in assay [2]; 0.437 in assay [3]; -0.0069 in [4]; -1.76 in assay [5]; 1.13 in assay [6]. The z-score is 1.37 (inactive) in assay [7]; -0.553 in [8]; -0.502 in [9]; -0.61 (inactive) in assay [10]; 0.353 in assay [11]; 0.457 (inactive) in [12]. Moreover, the z-score was -0.736 (inactive) in [13]; 1.45 (inactive) in assay [15]; 2.01 (inactive) in assay [16]; 0.7 (inactive) in assay [17]; 0.613 (inactive) in assay [18]; -0.536 in assay [19]. Besides, the composite z-score in assay [14] was -3 (inactive); in assay [20], 0.177.
Regarding `CN1C(=O)C2C(C1=O)C1C=C(CCCO)C2C(c2cccs2)N1Cc1cc2c(cc1Br)OCO2` (stereo not given), the z-score in assay [1] was 0.952; in assay [2] it was 0.225; in [3] it was 0.557; in [4], -0.635; in assay [5], -1.44; in [6] it was -0.129. For the same compound, the z-score is -0.859 (inactive) in [7]; -0.309 in assay [8]; 0.872 in [9]; -0.0723 (inactive) in [10]; -0.0567 in [11]; -1.67 (inactive) in assay [12]. For the same compound, the z-score in assay [13] is -0.35 (inactive); in assay [15], -0.131 (inactive); in [16], 0.0034 (inactive); in [17], 0.19 (inactive); in [18], -0.512 (inactive); in [19], 0.0707. The composite z-score is -0.539 (inactive) in assay [14] and 0.176 in [20].
Consider `COC(=O)C1N=C(c2ccc(OCCCO)cc2)N(c2ccccc2)O1` (stereo not given), for which the z-score in assay [1] was 0.893; in assay [2], 1.16; in assay [3] it was 0.634; in [4] it was -0.943; in [5] it was 0.5; in assay [6], 0.684. Further, the z-score in assay [7] is -0.407 (inactive); in assay [8], -0.44; in [9], 0.042; in [10], 0.953 (inactive); in [11], 0.863; in assay [12], -1.41 (inactive). In addition, the z-score was -0.279 (inactive) in assay [13]; -1.1 (inactive) in assay [15]; 0.061 (inactive) in [16]; 0.642 (inactive) in assay [17]; -0.0518 (inactive) in assay [18]; 1.22 in [19]. Besides, the composite z-score in [14] was -1.24 (inactive); in assay [20] it was -0.0118.
